Inconclusive results are not listed. Values without a mark were called inactive. Activity calls are given as the source filed them. Unless noted, calls come from the whole dose curve; as a rule, active = well fitted curve in the direction sought with a large enough effect in the repeat runs; inconclusive = weak or mixed curves; inactive = no such curve, though single readings can be large; an effect the other way counts as inactive or inconclusive.

Results on 23 compounds are retold here after PubChem BioAssay (Tox21).

Assay [1] in a line: qHTS assay to identify small molecule antagonists of the thyroid receptor (TR) signaling pathway - cell viability counter screen (AID 743064). Note: nearly all actives have a fitted effect of over 50% in size. A digest of the protocol:
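GH3.TRE-Luc rat pituitary cells carrying a TRE-luciferase reporter were treated with compound plus 1 nM T3 (final) for 23.5 h at 37 °C. Viability was then read in the same wells by CellTiter-Fluor fluorescence after a further 30 min.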
(In general: In qHTS, concentration-response curves come from the screen itself.)

Assay [2] in a line: qHTS assay to identify small molecule antagonists of the thyroid receptor (TR) signaling pathway (AID 743065). Note: series mostly up to about 70 µM; nearly all actives have a fitted effect of over 55% in size. The essentials: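 Antagonism measured as loss of luciferase signal in GH3 cells stably carrying a TRE-luciferase reporter, co-treated with compound and T3 (1 nM final) for 23.5 h at 37 C. Viability was read in the same well by CellTiter-Fluor.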
Assay [3] has as its system thyroid hormone receptor (rat, GH3 cells). Put plainly: qHTS assay to identify small molecule agonists of the thyroid receptor (TR) signaling pathway (AID 743066; calls by dose curve).
Assay [4] has as its target Estrogen receptor (Homo sapiens) (UniProt P03372). As to the kind of experiment: qHTS assay to identify small molecule antagonists of the estrogen receptor alpha (ER-alpha) signaling pathway (AID 743069; active = well fitted curve in the direction sought with a large enough effect in the signal ratio in the repeat runs, not every such curve was filed as active; the % refers to the signal ratio). The essentials:
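Antagonist mode: compounds in DMSO were co-added with 17beta-estradiol to ER-alpha-bla HEK293 cells (2% charcoal-stripped serum) and left 18 h at 37C. Reporter inhibition was measured as FRET fluorescence after 2 h LiveBLAzer substrate at room temperature.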

Assay [5] can be described thus: qHTS assay to identify small molecule antagonists of the estrogen receptor alpha (ER-alpha) signaling pathway - cell viability counter screen (AID 743074; calls by dose curve;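 note: HEK293 cells carrying ER-alpha-UAS-bla reporter stimulated with 17beta-estradiol; nearly all actives have a fitted effect of over 45% in size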).
The target of assay [6] is Estrogen receptor (Homo sapiens) (UniProt P03372). Put plainly: qHTS assay to identify small molecule agonists of the estrogen receptor alpha (ER-alpha) signaling pathway (AID 743075; calls by dose curve;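 note: HEK293 GripTite cells with ER-alpha and UAS-driven beta-lactamase reporter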).
Assay [7] shares this target. Put plainly: qHTS assay to identify small molecule agonists of the estrogen receptor alpha (ER-alpha) signaling pathway using the BG1 cell line (AID 743079). Note: nearly all actives have a fitted effect of over 20% in size. Note: potency is the fitted concentration of half-maximal effect.
Assay [8] in a line: qHTS assay to identify small molecule antagonists of the estrogen receptor alpha (ER-alpha) signaling pathway using the BG1 cell line (AID 743080; calls by dose curve;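 note: BG1 cells stimulated with 17beta-estradiol alongside compound; series mostly up to about 70 µM; nearly all actives have a fitted effect of over 25% in size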). The essentials:
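BG1Luc4E2, endogenous ER-alpha, 4xERE-luc; 5 d charcoal-stripped FBS, phenol red free; 24 h plating; cpd + 17beta-estradiol 21.5 h, 37 C/5% CO2; CellTiter-Fluor viability 30 min, then ONE-Glo luciferase 30 min RT.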

Assay [9] in a line: qHTS assay to identify small molecule antagonists of the estrogen receptor alpha (ER-alpha) signaling pathway using the BG1 cell line - cell viability counter screen (AID 743081).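 Note: compound given together with 17beta-estradiol as the ER stimulus; series mostly up to about 70 µM; nearly all actives have a fitted effect of over 45% in size.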
The target in assay [10] is Aromatase (Homo sapiens) (UniProt P11511). As to the kind of experiment: qHTS assay to identify aromatase inhibitors (AID 743083). Note: series mostly up to about 70 µM; nearly all actives have a fitted effect of over 55% in size.
Aromatase (Homo sapiens), sequence (P11511 whole entry, looked up): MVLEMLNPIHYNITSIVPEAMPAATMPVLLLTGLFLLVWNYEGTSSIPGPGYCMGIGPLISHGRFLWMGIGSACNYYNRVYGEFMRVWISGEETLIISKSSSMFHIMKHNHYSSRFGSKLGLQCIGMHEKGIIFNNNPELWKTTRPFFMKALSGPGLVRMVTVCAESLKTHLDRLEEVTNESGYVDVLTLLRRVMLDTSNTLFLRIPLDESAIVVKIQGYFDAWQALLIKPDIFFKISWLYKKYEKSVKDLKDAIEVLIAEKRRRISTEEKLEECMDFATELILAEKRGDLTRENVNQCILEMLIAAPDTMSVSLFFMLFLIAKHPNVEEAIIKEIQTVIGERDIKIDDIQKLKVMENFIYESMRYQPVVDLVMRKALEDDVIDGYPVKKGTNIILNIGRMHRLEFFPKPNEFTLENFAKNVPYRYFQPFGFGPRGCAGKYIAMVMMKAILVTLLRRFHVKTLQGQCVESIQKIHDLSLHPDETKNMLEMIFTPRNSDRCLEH

Estrogen receptor (Homo sapiens), sequence (P03372 whole entry, looked up): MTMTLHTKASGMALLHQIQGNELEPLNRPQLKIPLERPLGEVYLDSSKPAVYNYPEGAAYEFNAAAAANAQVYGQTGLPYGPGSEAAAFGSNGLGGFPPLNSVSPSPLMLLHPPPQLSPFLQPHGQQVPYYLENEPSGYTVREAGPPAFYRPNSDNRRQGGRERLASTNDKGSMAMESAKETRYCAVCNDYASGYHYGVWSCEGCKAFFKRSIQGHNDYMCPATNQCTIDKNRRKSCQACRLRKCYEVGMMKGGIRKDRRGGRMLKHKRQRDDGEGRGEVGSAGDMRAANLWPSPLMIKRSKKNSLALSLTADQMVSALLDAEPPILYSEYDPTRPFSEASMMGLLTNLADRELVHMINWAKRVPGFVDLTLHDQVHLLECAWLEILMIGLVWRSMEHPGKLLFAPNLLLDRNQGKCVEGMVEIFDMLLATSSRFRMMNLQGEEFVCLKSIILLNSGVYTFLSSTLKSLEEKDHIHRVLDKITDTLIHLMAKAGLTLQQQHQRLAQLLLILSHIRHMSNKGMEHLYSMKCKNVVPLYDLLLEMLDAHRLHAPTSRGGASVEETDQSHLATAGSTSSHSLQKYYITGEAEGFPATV

Turning to `CCCCOCCOC(=O)COc1nc(Cl)c(Cl)cc1Cl`, the Potency entry in assay [1], in assay [2], in assay [7], in [8] and in assay [10] was “inactive” throughout. Further, the result in [3], in assay [4], in [5], in assay [6] and in assay [9] was inactive.
Turning to `COc1cc(C(=S)N2CCOCC2)cc(OC)c1OC`, the Potency entry in assay [1], in [2], in assay [7], in [8] and in [10] was “inactive” each time. Moreover, the result in [3], in assay [4], in [5], in assay [6] and in assay [9] was inactive.
For `NC(CO)C(=O)NNCc1ccc(O)c(O)c1O` (stereo not given), the Potency entry in assay [1], in assay [2], in assay [7], in assay [8] and in [10] was “inactive” throughout. Further, the call in [3], in assay [4], in [5], in assay [6] and in assay [9] was inactive.
For the compound `CO[C@@H]1[C@@H](OC(N)=O)[C@@H](O)[C@H](Oc2ccc3c(O)c(NC(=O)c4ccc(O)c(CC=C(C)C)c4)c(=O)oc3c2C)OC1(C)C`, the Potency entry in [1], in assay [2], in assay [7], in assay [8] and in assay [10] was “inactive” in each case. Moreover, the outcome in assay [3], in assay [4], in [5], in [6] and in assay [9] was inactive.
Take `C=C1CC/C=C(\C)CC[C@@H]2[C@@H]1CC2(C)C`: the Potency result in assay [1], in assay [2], in [7], in assay [8] and in assay [10] was “inactive” in each case. The call in [3], in [4], in [5], in assay [6] and in [9] was inactive.
For the compound `CCCCN`, the Potency result in assay [1], in assay [2], in [7], in [8] and in assay [10] was “inactive” throughout. Besides, the outcome in [3], in assay [4], in assay [5], in assay [6] and in assay [9] was inactive.
As to `CC(=O)CCCCn1c(=O)c2c(ncn2C)n(C)c1=O`, the Potency entry in assay [1], in assay [2], in assay [7], in assay [8] and in assay [10] was “inactive” throughout. In addition, the result in assay [3], in assay [4], in [5], in assay [6] and in [9] was inactive.
As to `N[C@@H](CCC(=O)Nc1ccc([N+](=O)[O-])cc1)C(=O)O`, the Potency entry in [1], in [2], in [7], in assay [8] and in [10] was “inactive” each time. Also, the outcome in [3], in assay [4], in [5], in assay [6] and in [9] was inactive.
Regarding `O=C(O)C(=O)Cc1ccccc1`, the Potency result in [1], in assay [2], in assay [7], in [8] and in [10] was “inactive” throughout. Also, the compound was called inactive in assay [3], in assay [4], in assay [5], in [6] and in [9].
Consider `CN(C)CCOCCO`, for which the Potency result in assay [1], in [2], in [7], in assay [8] and in assay [10] was “inactive” in each case. In addition, the result in assay [3], in assay [4], in [5], in [6] and in assay [9] was inactive.
Turning to `Cc1nc2n(c(=O)c1CCN1CCC(c3noc4cc(F)ccc34)CC1)CCC[C@H]2O`, the Potency result in assay [1], in assay [2], in assay [7], in assay [8] and in assay [10] was “inactive” throughout. In addition, the outcome in assay [3], in assay [4], in [5], in assay [6] and in assay [9] was inactive.
In the case of `CC(C)=O`, the Potency result in [1], in [2], in assay [7], in [8] and in assay [10] was “inactive” each time. Besides, the result in assay [3], in assay [4], in assay [5], in assay [6] and in [9] was inactive.
As to `CC(=O)NCCCCCC(=O)O`, the Potency result in [1], in [2], in assay [7], in [8] and in assay [10] was “inactive” each time. The compound was called inactive in [3], in assay [4], in assay [5], in assay [6] and in [9].
In the case of `NNc1nnc(NN)c2ccccc12`, the Potency result in [1], in assay [2], in [7], in [8] and in assay [10] was “inactive” throughout. For the same compound, the result in [3], in assay [4], in assay [5], in assay [6] and in assay [9] was inactive.
Consider `COP(=O)(OC)OC(c1ccc(Cl)cc1)P(=O)(OC)OC` (stereo not given), for which the Potency entry in assay [1], in [2], in assay [7], in assay [8] and in assay [10] was “inactive” throughout. The outcome in [3], in [4], in assay [5], in assay [6] and in [9] was inactive.
For the compound `CCOC(=O)c1ncn2c1CN(C)C(=O)c1cc(F)ccc1-2`, the Potency result in [1], in assay [2], in assay [7], in assay [8] and in [10] was “inactive” throughout. Further, the compound was classed as inactive in [3], in [4], in assay [5], in assay [6] and in [9].
On to `C=C(C)C(=O)OCC(C)(C)COC(=O)C(=C)C`, for which the Potency result in [1], in assay [2], in assay [7], in [8] and in assay [10] was “inactive” each time. Also, the result in assay [3], in assay [4], in assay [5], in assay [6] and in assay [9] was inactive.
Regarding `CN(C)c1ccc(C=O)cc1`, the Potency entry in [1], in [2], in [8] and in assay [10] was “inactive” in each case. Moreover, the result in assay [3], in assay [4], in assay [5], in assay [6] and in assay [9] was inactive. The Potency in assay [7] was 54.5 µM (active).
On to `O=C(OCC(COC(=O)c1cccnc1)(COC(=O)c1cccnc1)COC(=O)c1cccnc1)c1cccnc1`, for which the Potency result in assay [1], in [2], in [7], in assay [8] and in [10] was “inactive” in each case. In addition, the call in assay [3], in assay [4], in assay [5], in [6] and in assay [9] was inactive.
For the compound `CC(C)N(c1ccccc1)C(C)C`, the Potency entry in [1], in assay [2], in assay [7], in assay [8] and in assay [10] was “inactive” in each case. Besides, the call in [3], in assay [4], in [5], in [6] and in [9] was inactive.
For the compound `O=C(O)CCSSCCC(=O)O`, the Potency entry in [1], in assay [2], in [7], in [8] and in assay [10] was “inactive” throughout. Further, the result in assay [3], in assay [4], in [5], in [6] and in [9] was inactive.
As for `CC(C)C(=O)OCCc1ccccc1`, the Potency entry in [1], in assay [2], in [7], in assay [8] and in [10] was “inactive” throughout. Moreover, the outcome in assay [3], in assay [4], in [5], in assay [6] and in [9] was inactive.
`C[C@@H](O)[C@H]1C(=O)N2C(C(=O)O)=C(SCCN=CN)C[C@H]12`: the Potency result in assay [1], in assay [2], in assay [7], in assay [8] and in [10] was “inactive” throughout. For the same compound, the call in assay [3], in assay [4], in assay [5], in [6] and in [9] was inactive.
